rCAG binder: r(CAG) repeat RNA binding; TO-PRO-1 dye displacement fluorescence; inhibition, % at 3 µM; actives 1.3% (n = 370,000);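 active = inhibition above the plate cutoff, the mean of all test compounds on that plate plus 3 SD, cut at about 35% in these data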;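 also: 0% = DMSO alone and 100% = 100 µM mitoxantrone as full dye displacement; higher means more dye released from RNA so lower well fluorescence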
PG9 binder: binds the HIV-1 gp120 antibody PG9; inhibition, % at 6.7 µM; TR-FRET gp120-PG9 antibody binding; actives 0.43% (n = 360,000); in the data active = inhibition above about 8.5%
Granule exo inh: blocks lytic granule exocytosis | TALL-104 LAMP-1 surface exposure, flow cytometry; cells stimulated with thapsigargin and PMA | inhibition, % at 10 µM | actives 0.66% (n = 360,000);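 active = inhibition above about 55%, limit read from the data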
ABCB6 inh MLPCN: human ABCB6 transporter inhibition | K562-ABCB6 porphyrin accumulation, flow cytometry, 1 h; stronger effect = lower value | fluorescence ratio to DMSO, % at 10 µM | actives 0.19% (n = 360,000);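 active = fluorescence ratio to DMSO below 75%, the collection mean minus 3 SD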;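 also: signal is porphyrin accumulated inside mitochondria; 100% equals median channel fluorescence of DMSO control wells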
rCAG bind conf: r(CAG) RNA repeat binding, confirmation; TO-PRO-1 dye displacement fluorescence; AID 652065; actives 70% (n = 4,300); shares compounds with rCAG binder; inhibition, % at 3 µM;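 active = inhibition above a per-plate cutoff, the mean inhibition of sample wells plus 3 SD, cut at about 35% in these data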;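 also: loss of TO-PRO-1 fluorescence as compound displaces dye from 1x1 AA loop RNA; 0% = DMSO only wells and 100% = 100 µM mitoxantrone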
DNA CAG counter: disrupts DNA CAG TO-PRO-1 complex, flagging rCAG hits; AID 652068; actives 94% (n = 4,300); inhibition, % at 3 µM; d(CAG) DNA oligo TO-PRO-1 dye displacement, fluorescence; shares compounds with rCAG binder;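 active = inhibition above its plate's cutoff, the mean test-well inhibition plus 3 SD, cut at about 4.8% in these data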;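 also: 0% = DNA dye mix with DMSO and 100% = 100 µM mitoxantrone; hits displace the dye from DNA and so lower well fluorescence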
dCAG dye DR: disrupts DNA CAG TO-PRO-1 complex in dose response; shares compounds with rCAG binder; DNA CAG/GTC duplex TO-PRO-1 dye displacement fluorescence; actives 20% (n = 250); IC50, µM; AID 686960; in the data active = IC50 below about 10 µM
* marks the source's active call; other numbers are inactive results; i = inactive; / = no result shown. Most compounds without a hit are left out; they make up all but 2.5% or so of the library.

SMILES	rCAG binder	PG9 binder	Granule exo inh	ABCB6 inh MLPCN	rCAG bind conf	DNA CAG counter	others
Brc1ccc2ncnc(Nc3cccc4ccccc34)c2c1	3	-1	0	91	/	/
CCN(CCCNc1cc2c(c(N)c1S(=O)(=O)O)C(=O)c1ccccc1C2=O)c1ccccc1	73*	-21	-2	153	81*	54*
CO[C@H]1/C=C/O[C@@]2(C)Oc3c(C)c(O)c4c(O)c(c(C=NN5CCN(C)CC5)c(O)c4c3C2=O)NC(=O)/C(C)=C\C=C\[C@H](C)[C@H](O)[C@@H](C)[C@@H](O)[C@@H](C)[C@H](OC(C)=O)[C@@H]1C	83*	-13	-4	99	74*	44*
Cc1ccc(N/N=C(\C#N)C(=O)c2ccsc2)cc1	22	-3	6	99	/	/
Cc1cc(C)c(NC(=O)COC(=O)c2cccc3c2C(=O)c2ccccc2C3=O)c(C)c1	9	-1	-3	99	/	/
CCC(=O)Nc1nc(NCc2ccccc2OC)n(-c2ccccc2)n1	-2	-1	-3	93	/	/
CCn1c(SCc2ccc(Cl)cc2)nc2nc3c(cc2c1=O)CCCC3	1	-1	0	94	/	/
CN(c1ccc(OCC(=O)N2CCOCC2)cc1)S(=O)(=O)c1ccc(Cl)cc1	1	1	2	94	/	/
Cc1ccc(NS(=O)(=O)c2cc(NC(=O)c3cc(=O)[nH]c(=O)[nH]3)ccc2Cl)c(C)c1	54*	0	14	98	61*	20*
CC1(C(=O)NS(=O)(=O)c2ccccc2C(F)(F)F)CCN1C(=O)COc1ccc(Cl)cc1 (stereo unspecified)	22	-2	-9	104	/	/
O=C(O)Cn1c(SCCOc2ccccc2)nc2ccccc21	5	-3	-1	100	/	/
O=C(Nc1cccc([N+](=O)[O-])c1)c1ccc2nc(N3C(=O)CCC3=O)sc2c1	32	0	0	96	/	/
NC(=O)c1ccsc1NC(=O)COC(=O)[C@@H]1CCCN1C(=O)c1cccs1	6	-1	-2	96	/	/
O=C1OC(c2ccc3ccccc3c2O)(c2ccc3ccccc3c2O)c2ccccc21	63*	1	2	120	70*	35*
COc1ccc2ccccc2c1C1CC(=O)N2CN(Cc3ccco3)CSC2=C1C#N (stereo unspecified)	49*	4	16	97	26	14*
N#CC(C(=S)Nc1ccccc1)c1nc2ccccc2[nH]1 (stereo unspecified)	65*	-1	28	93	46*	16*
CC1CCN(c2ccc3nnc(CCC(=O)NCc4ccco4)n3n2)CC1	-6	-2	-14	92	/	/
COc1ccc(NC(=O)CSc2nnc(NC(C)=O)s2)c([N+](=O)[O-])c1	55*	-1	-2	103	2	0
CCOC(=O)N1CCN(S(=O)(=O)c2ccc(C(=O)Nc3nnc(CSC)o3)cc2)CC1	15	-2	0	99	/	/
CCCCCCCCN1[C@@H](CC(=O)O)c2ccc(C(F)(F)F)cc2S1(=O)=O	52*	-2	-1	92	29	4
O=C(OCc1ccc([N+](=O)[O-])cc1)c1cc(=O)c2ccccc2o1	1	-1	-10	172	/	/
COc1ccccc1C(=O)Nc1ccc(NC(=O)c2ccco2)cn1	0	1	10	92	/	/
O=C(CC(C(=O)O)c1ccc(Cl)cc1)c1ccc(Cl)c(Cl)c1 (stereo unspecified)	31	0	-8	99	/	/
CC1(C(=O)NS(=O)(=O)c2ccc3ccccc3c2)CCN1C(=O)CC1CCCCC1 (stereo unspecified)	39*	0	6	102	57*	20*
Cc1cccc(N2CCN(C(=O)Cc3c(C(=O)O)[nH]c4ccc(Cl)cc34)CC2)c1C	50*	0	-4	102	72*	37*
SMILES	rCAG binder	PG9 binder	Granule exo inh	ABCB6 inh MLPCN	rCAG bind conf	DNA CAG counter	others
CC(C)(C)c1ccc(-c2nnc(SCC(=O)Nc3ccc(S(=O)(=O)Nc4nccs4)cc3)n2-c2ccc(Cl)cc2)cc1	61*	/	/	/	62*	26*
Cc1noc(C)c1S(=O)(=O)Nc1ccc(C(=O)Nc2ccc(OC(F)(F)F)cc2)cc1	39*	0	-7	91	28	4.7*
Cc1ccc(C)c(OCC(=O)Nc2cc(NC(=O)COc3cc(C)ccc3C)cc(C(=O)O)c2)c1	49*	0	0	100	77*	41*
COc1cc(OC)c(NC(=O)c2ccccc2F)cc1Cl	2	-3	-3	99	/	/
CC(C)N=C(NS(=O)(=O)NC(=O)c1ccccc1)c1ccccc1	0	-1	0	101	/	/
CC(=O)c1ccc(Nc2nc3ccccc3nc2NS(=O)(=O)c2cccs2)cc1	33	1	28	98	/	/
COC(=O)C1=C(C)N(Cc2ccc(C(F)(F)F)cc2)C(=NCc2ccc(C(F)(F)F)cc2)NC1c1ccccc1C(F)(F)F (stereo unspecified)	0	0	/	/	/	/
CC(=O)Nc1ccc(S(=O)(=O)Nc2nc3ccccc3nc2Nc2ccc(S(N)(=O)=O)cc2)cc1	52*	1	-4	100	35*	8.3*
COc1ccc(/C=N/NC(=O)c2[nH]c3ccc(Br)cc3c2-c2ccccc2)c(C(=O)O)c1OC	62*	-1	-4	96	77*	43*
O=C(COC(=O)c1cccc(C(=O)OCC(=O)NC2CC2)n1)NC1CC1	-1	0	-1	99	/	/
COc1ccc(-n2c(C)c(C(=O)O)c3cc(OC)c4ccccc4c32)cc1	11	1	4	102	/	/
Cc1cc(C)c2nc(NNC(=O)c3cc(=O)c4ccccc4o3)sc2c1	73*	-2	2	115	82*	49*
N#Cc1c(C(F)(F)F)cc(-c2cccs2)nc1SC(C(=O)O)c1ccccc1 (stereo unspecified)	78*	0	11	106	77*	31*	dCAG dye DR=i
O=C(O)c1cc(-c2ccc3ccccc3n2)nc2ccccc12	2	-1	-6	99	/	/
O=C(O)c1ccc(NC(=O)c2ccccc2NC(=O)c2cccc(F)c2)cc1	8	0	0	98	/	/
O=C(O)COc1ccccc1/C=N/NC(=O)c1cccc(S(=O)(=O)Nc2cccc(Cl)c2)c1	48*	-2	-10	100	30	8.7*
COc1ccc(NC(=O)CSc2nc(-c3ccco3)nc3cc(=O)[nH]n23)cc1Cl	54*	-2	-3	93	36*	14*
CS/C(Nc1cc(Cl)ccc1Cl)=C(/C#N)C(=O)c1ccco1	47*	1	7	96	33	5.7*
Cc1ccc(/C=C(\CCC(=O)O)c2nc3ccccc3s2)cc1[N+](=O)[O-]	49*	-1	-7	95	65*	25*
COc1ccc(-n2c(SCC(=O)Nc3nccs3)nnc2-c2ccc(Cl)cc2)cc1	2	4	6	95	/	/

Screens deposited in PubChem BioAssay by several laboratories.
